An excerpt weighted towards active compounds, which were near 4.7% of everything screened.
D1 potentiator: enhances dopamine response at the human D1 receptor; AID 504651; HEK293 TREx D1 cells, calcium flux, dopamine EC20 potentiation; potentiation, % at 10 µM; 360,000 compounds, 0.036% hits; P21728; in the data active = potentiation above about 30%; note: 0% is about no effect
TRHR agonist: TRH receptor (human) agonism | P34981 | TRHR cells, calcium flux fluo-8, FDSS agonist mode | activation, % at 2 µM | 360,000 compounds, 0.18% hits | AID 493084; note: 0% is about no effect
Target sequence (P34981 whole entry, looked up): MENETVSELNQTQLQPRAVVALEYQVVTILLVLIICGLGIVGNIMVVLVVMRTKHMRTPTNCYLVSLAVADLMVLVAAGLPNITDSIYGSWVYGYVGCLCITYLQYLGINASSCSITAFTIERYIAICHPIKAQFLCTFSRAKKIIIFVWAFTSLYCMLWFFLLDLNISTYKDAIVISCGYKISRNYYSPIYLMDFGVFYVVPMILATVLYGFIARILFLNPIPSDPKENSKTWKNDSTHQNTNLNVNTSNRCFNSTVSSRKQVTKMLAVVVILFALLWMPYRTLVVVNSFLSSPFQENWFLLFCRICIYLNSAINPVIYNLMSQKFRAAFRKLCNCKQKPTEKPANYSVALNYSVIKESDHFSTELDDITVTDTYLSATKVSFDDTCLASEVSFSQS
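Fluo-8-loaded TRHR cells; 10 s baseline, compound added, kinetic Ca2+ fluorescence read 1/s, agonist mode.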
TRHR PAM: TRH receptor (human) allosteric enhancement; 360,000 compounds, 0.66% hits; TRHR cells, fluo-8 calcium fluorescence, EC20 TRH enhancement; AID 493056; P34981; enhancement, % at 2 µM; in the data active = enhancement above about 30%; note: 0% is about no effect
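Enhancer read-out: after compound pinning and an initial kinetic agonist-mode read, an EC20 of TRH (10 nM final) was injected and fluo-8 calcium signal (Ex 480/Em 530) followed at 1 s/cycle for 100 cycles in TRHR-expressing cells.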
D1 agonist: activates the human D1 dopamine receptor; AID 504660; P21728; HEK293 T-REx D1 cells, calcium flux, agonist mode; activation, % at 2 µM; 360,000 compounds, 1% hits; note: 0% is about no effect
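Tetracycline-induced HEK293 TREx D1 cells, force-coupled to calcium signalling, were dye-loaded with a no-wash calcium kit. Compound was pin-added after a 10 s baseline. Fluorescence was read kinetically at 1 cycle/s for 180 s, with calcium rises flagged as agonism.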
D1 antagonist: human D1 dopamine receptor antagonism; HEK293 TREx D1 cells, calcium flux, dopamine EC80; active compounds read low; activity change, negative = inhibition, % at 10 µM; 360,000 compounds, 3.2% hits; AID 504652; in the data active = activity change below about -30%; note: % is set by controls: 0 for no effect and ±100 for the full control effect
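HEK293 T-REx cells expressing inducible, force-coupled D1 receptor; no-wash Ca dye, 30–90 min RT. Cmpd → 180 s read at 1 Hz → EC80 DA → 180 s read.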
An asterisk follows results filed as active; ! = not active in a repeat. Cut-off read from the data, not from the text of the source, unless noted: active = activation above about 30%; inactive = the rest.

For CN1CCC(N(C)S(=O)(=O)c2ccc(NC(=O)COc3ccc(F)cc3)cc2)CC1 the results were D1 potentiator -7.8, TRHR agonist 0.4, TRHR PAM 7.2, D1 agonist 23.9 and D1 antagonist -25.7.
O=C(c1ccoc1)N1CCCC(N2CCN(c3ccc(F)cc3)CC2)C1 (stereo not given) was read as D1 potentiator -5.0, TRHR agonist 0.3, TRHR PAM -1.3, D1 agonist 0.2 and D1 antagonist -6.3.
For O=S(=O)(Nc1ccc(Cc2ccncc2)cc1)c1ccc(Br)cc1 the results were D1 potentiator -7.0, TRHR agonist 2.1, TRHR PAM 4.0, D1 agonist 11.5 and D1 antagonist -73.4*.
Screening CC(=O)NCCOc1cccc2ccccc12 returned D1 potentiator -7.2, TRHR agonist -1.8, TRHR PAM 2.6, D1 agonist 5.7 and D1 antagonist -2.0.
`Cc1c(C(=O)NCc2ccco2)oc2c(F)cccc12` gave D1 potentiator -6.7, TRHR agonist 0.3, TRHR PAM 37.0*, D1 agonist 0.6 and D1 antagonist -20.1.
Screening O=C(NCCN1CCN(c2ccccc2Cl)CC1)Nc1ccccc1 returned D1 potentiator -6.5, TRHR agonist -0.1, TRHR PAM -1.7, D1 agonist -0.5 and D1 antagonist -8.5.
For COCCNc1ncnc2c1[nH]c1ccccc12 the results were D1 potentiator -15.2, TRHR agonist 0.2, TRHR PAM -4.3, D1 agonist 9.5 and D1 antagonist -37.1*.
`Cc1oc(-c2ccccc2Cl)nc1CS(=O)CC(=O)NC1CC1` (stereo not given) gave D1 potentiator -4.2, TRHR agonist 0.3, TRHR PAM 3.1, D1 agonist -0.1 and D1 antagonist -59.8*.
CCCC(=O)N1CCN(Cc2ccc3c(c2)OCO3)CC1 was read as D1 potentiator 5.7, TRHR agonist 0.0, TRHR PAM -1.7, D1 agonist 2.2 and D1 antagonist 11.2.
For COc1ccc(OC)c(NC(=O)c2nnn(Cc3ccccc3C)c2N)c1 the results were D1 potentiator 2.9, TRHR agonist -1.2, TRHR PAM 1.5, D1 agonist 1.8 and D1 antagonist -52.0*.
For Cc1cccc(NC(=O)CCS(=O)(=O)c2cc(Br)cc3c2N(C(=O)C2CC2)CC3)c1 the results were D1 potentiator -2.7, TRHR agonist -0.9, TRHR PAM -3.6, D1 agonist 0.8 and D1 antagonist 0.9.
Nc1c2c(nc3ccccc13)CCC2 was read as D1 potentiator -8.9, TRHR agonist 0.9, TRHR PAM 2.2, D1 agonist -1.2 and D1 antagonist -42.8*.
For CC(C)c1ccc(N2C(=O)/C(=C/N(C)C)SC2=S)cc1 the results were D1 potentiator 3.9, TRHR agonist 47.1*, TRHR PAM 14.2, D1 agonist 98.7* and D1 antagonist 3.5.
CCOC(=O)CC(NC(=O)Cn1nnc(-c2ccc(C(F)(F)F)cc2)n1)c1ccc(OC)cc1 (stereo not given) was read as D1 potentiator 1.6, TRHR agonist -1.4, TRHR PAM -11.2, D1 agonist 16.8 and D1 antagonist -16.0.
Cc1nc2c(c(C)nn2C(C)(C)C)c(C)c1CCC(=O)Nc1ccc(F)cc1 was read as D1 potentiator -4.0, TRHR agonist 1.4, TRHR PAM 1.3, D1 agonist 3.9 and D1 antagonist 11.8.
Screening Cc1c(Cl)cccc1NC(=O)CN1C(=O)c2ccccc2Sc2ncccc21 returned D1 potentiator -2.6, TRHR agonist -1.8, TRHR PAM 9.6, D1 agonist 5.7 and D1 antagonist -3.0.
COc1ccc(-c2nc3n(n2)C(c2ccc(OC)cc2)C(C(=O)Nc2cccnc2)=C(C)N3)cc1 (stereo not given) was read as D1 potentiator -2.0, TRHR agonist -0.2, TRHR PAM 2.4, D1 agonist 0.8 and D1 antagonist 4.5.
Screening c1nc2sc3c(c2c2nnnn12)CCCC3 returned D1 potentiator -4.6, TRHR agonist -0.1, TRHR PAM -1.0, D1 agonist 1.0 and D1 antagonist -3.6.
For CCOc1ccc(-c2oc3ccc(C)cc3c(=O)c2O)cc1 the results were D1 potentiator -3.1, TRHR agonist 3.7, TRHR PAM -10.0, D1 agonist 37.1* and D1 antagonist -10.3.
For COc1ccc(NC(=S)Nc2ccc3snnc3c2)cc1 the results were D1 potentiator -5.3, TRHR agonist 0.3, TRHR PAM -8.4, D1 agonist 4.0 and D1 antagonist -12.6.
Screening COC(=O)c1ccc(OC(=O)c2cccnc2)cc1 returned D1 potentiator -2.6, TRHR agonist 0.4, TRHR PAM 0.5, D1 agonist 4.5 and D1 antagonist -0.9.
For COc1ccc(NC(=O)C2Cc3ccccc3CN2S(=O)(=O)c2ccccc2)cc1OC (stereo not given) the results were D1 potentiator -0.2, TRHR agonist -0.6, TRHR PAM -2.6, D1 agonist 0.7 and D1 antagonist -59.0*.
Cc1ccc(Sc2ccc(N3CCC(C(=O)Nc4cc(C)cc(C)c4)CC3)nn2)cc1 was read as D1 potentiator 6.3, TRHR agonist 0.2, TRHR PAM 11.6, D1 agonist -0.6 and D1 antagonist -47.5*.
`Cc1cccc(Cc2c(C)nc3nc(SCC(=O)NCc4ccccc4)nn3c2C)c1` gave D1 potentiator -1.4, TRHR agonist -0.4, TRHR PAM -4.3, D1 agonist -0.3 and D1 antagonist -20.9.
`O=C(Cc1ccccc1)N1CCc2ccccc21` gave D1 potentiator 5.2, TRHR agonist -0.8, TRHR PAM 0.8, D1 agonist 1.7 and D1 antagonist -1.8.
CCN(CC)CCn1c(=N)n(CCOc2ccccc2Cl)c2ccccc21 was read as D1 potentiator -1.6, TRHR agonist -0.7, TRHR PAM 5.4, D1 agonist 52.7* and D1 antagonist -6.6.
O=C(O)CC1SC(=Nc2ccc(O)cc2)NC1=O (stereo not given) was read as D1 potentiator 0.3, TRHR agonist -0.2, TRHR PAM 2.4, D1 agonist 2.7 and D1 antagonist -31.1*.
Screening Clc1ccccc1CN1CCN(CCCc2ccccc2)CC1 returned D1 potentiator -8.1, TRHR agonist -2.8, TRHR PAM -3.7, D1 agonist 3.4 and D1 antagonist -19.0.
Screening C/C(=N\Nc1ccc([N+](=O)[O-])cc1)c1ccc(C#N)cc1 returned D1 potentiator -1.2, TRHR agonist 0.6, TRHR PAM -7.5, D1 agonist 4.1 and D1 antagonist -6.1.

Compound activity (PubChem)
